# Screening data: PubChem, National Center for Advancing Translational Sciences (NCATS)
# GLP1R cytotox: cytotoxic in the GLP-1 receptor inverse agonist counter-screen | 0.13% of 410,000 active | HEK293 cAMP-luciferase reporter cells, luminescence, 24 h | Potency, µM (top dose mostly 38.3 µM), for inactives: top-dose activity change, negative = inhibition, actives largely listed as inhibitors | AID 624418;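 note: loss of luciferase light is scored as toxicity; % is set by controls: 0 for no effect and ±100 for the full control effect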
#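 To flag toxic compounds, the library was rerun on cells for 24 hr at 37 deg C and 5% CO2. Viability-linked luminescence was captured 12 min after adding luciferase detection reagent.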
# ClpP mod: qHTS Assay for Activators of ClpP | ATP-dependent Clp protease proteolytic subunit (Bacillus subtilis (strain 168)), P80244 | purified B. subtilis ClpP, FRET peptide cleavage, 20 min | Potency, µM (doses to about 57.5 µM), inactives show at the top dose activity change, negative = active | 1.9% of 340,000 active | AID 651965, 2013; active = well fitted falling curve with a large enough effect; inconclusive = small, poorly fitted or top-dose-only effect; inactive = no such curve, though single readings can be large or run the other way; note: the source files actives as falling curves though it sought activators and does not explain the sign; nearly all actives have a fitted effect of over 65% in size
#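 ClpP 10 microg/mL final, pH 8 Tris/KCl buffer with BSA, glycerol, Tween-20; compound pinned in; FRET-FV substrate; RT 20 min; Ex320/Em430; ΔFRET vs ADEP 5.8 microM, DMSO, no enzyme.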
# GLP1R inv ag: GLP-1 receptor (human) inverse agonism; HEK293 GLP-1R CRE-luciferase, luminescence, 24 h; GLP-1R form is constitutively active; Potency, µM (series often up to 38.3 µM), inactives show at the highest dose activity change, negative = inhibition, most hits filed as inhibitors; P43220; 1.6% of 410,000 active; note: % is set by controls: 0 for no effect and ±100 for the full control effect; nearly all actives have a fitted effect of over 55% in size
#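 HEK293 cells stably co-expressing constitutively active GLP-1R and a cAMP-responsive luciferase reporter were seeded in DMEM with 10% Nu serum, given compounds after 12 h, and incubated 24 h at 37 deg C. Luminescence was then read.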
# GLP-1R agonist: GLP-1 receptor (human) agonism. P43220. HEK293 GLP-1R CRE-luciferase, luminescence, 4-6 h; cells express a hypersensitive GLP-1R form. Potency, µM (titrated, usually from 45.6 µM), without a hit: at the top dose activation, hits mostly activators. 0.007% of 380,000 active. AID 624172; note: % of control where 0% means no effect
# Numbers without * were called inactive; ? = inconclusive; / = no result given. Hits are enriched below; roughly 3.2% of the tested compounds scored in any of these assays. Unless noted, calls come from the whole dose curve; as a rule, active = well fitted curve in the direction sought with a large enough effect; inconclusive = small, poorly fitted or top-dose-only effect, or another doubt; inactive = no such curve, though single readings can be large; an effect the other way counts as inactive or inconclusive. Potency is the fitted concentration of half-maximal effect.
SMILES,GLP1R cytotox,ClpP mod,GLP1R inv ag,GLP-1R agonist
Cc1cc(N2CCN(C)CC2)nc2ccc(NC(=O)Nc3cccc(Cl)c3)cc12,?,4.5%,10µM*,/
O=C(c1ccccc1)n1ccc(-c2cnc(-c3ccccc3)s2)n1,1.2%,46.4%,19.3%,-3.3%
CCOc1ccccc1Nc1cc(C)c2cccc(C)c2n1,-3.8%,/,?,27.5%
Clc1ccc(CN2CCC(c3nc4ccc(Cl)cc4[nH]3)CC2)cc1,?,1.2%,7.94µM*,-39.2%
COc1ccc(-c2c(-c3ccsc3)oc(=O)c3cc(OC)c(OC)cc23)cc1,3.2%,?,22.0%,-4.8%
COC(=O)C1=CN(Cc2ccc(OC)cc2)C=C(C(=O)OC)C1c1cc(OC)c(OC)c(OC)c1,248.0%,/,?,5.01µM*
CCOc1cc2sc(N3CCC(C(=O)Nc4ccc(C)cc4)CC3)nc2cc1Br,0.7%,-0.7%,83.2%,/
Cc1ccc2nc(-c3ccc(NC(=O)COC(=O)c4ccc(Br)o4)cc3)sc2c1,-1.1%,8.91µM*,?,-1.9%
Cc1cc2cc(C#N)c(N3CCN(S(C)(=O)=O)CC3)nc2cc1C,10.5%,20µM*,48.3%,25.7%
CC1c2cc3c(cc2CCN1C(=O)c1ccc(Cl)cc1)OCCCO3 (centres undefined),-11.9%,-2.4%,?,12.6%
CCOC(=O)C1CCC(CN(Cc2ccc(OC)cc2)S(=O)(=O)c2ccc(C)cc2)CC1 (centres undefined),17.3%,-4.1%,?,/
S=C1NC[C@H](CC2CCCCC2)N1CCc1cccc2ccccc12,-10.2%,-4.4%,7.94µM*,-4.5%
CC1=C(c2ccc(C)c(C)c2)S(=O)(=O)N(Cc2ccc(C(=O)NCc3ccc(C)cc3)cc2)C1=O,4.1%,11.2µM*,10.2%,/
CCC(C)NC(=O)CSC1=Nc2ccccc2C2=NC(c3ccccc3)C(=O)N12 (centres undefined),-10.7%,15.8µM*,7.6%,0.9%
Cc1ccc(S(=O)(=O)N2CCN(C(=O)C3COc4ccccc4O3)CC2)cc1C (centres undefined),1.6%,-3.7%,?,4.8%
COc1ccc(/C=C/c2c([N+](=O)[O-])c(=O)n(C)c(=O)n2C)cc1OC,4.3%,1.3%,10.2%,6.8%
Cc1cccc(C)c1NC(=O)CCCN1C(=O)CCn2nc(-c3cn(C)c4ccccc34)cc21,-13.9%,-8.5%,-15.1%,/
Cc1csc(N=Nc2ccc(N(C)C)cc2)[n+]1[O-],3.98µM*,1.6%,?,-6.9%
CCOc1ccccc1C(=O)N[C@H](C(=O)Nc1nc2c(s1)CCCC2)C(C)C,?,/,10µM*,20.6%
CCOC(=O)C1(CCOc2ccccc2)CCN(Cc2cccc(F)c2)CC1,-13.5%,-3.4%,?,-6.0%
CCCCN(CCCN)c1ccc(Br)cn1,/,-22.0%,/,/
COc1ccc2oc(-c3ccccc3)c(C(=O)N3CCOCC3)c2c1,-6.5%,28.2µM*,?,5.3%
CC1(C)CC(=O)c2sc(NC(=O)C(C)(C)C)nc2C1,5.8%,/,?,5.5%
Cc1cc2n(n1)C(c1c[nH]c3ccccc13)Nc1ccccc1-2 (centres undefined),-1.9%,22.4µM*,-20.7%,-0.5%
C=CCNC(=S)N1CCN(c2ncc(C(F)(F)F)cc2Cl)CC1,-10.3%,/,8.91µM*,17.9%
SMILES,GLP1R cytotox,ClpP mod,GLP1R inv ag,GLP-1R agonist
Clc1ccc(CN2CCc3c([nH]c4ccccc34)C2)cc1Cl,?,-29.7%,3.98µM*,-9.9%
NC(=O)CSc1nnc(-c2ccco2)n1-c1ccccc1,1.4%,-1.7%,7.0%,6.8%
COC(=O)c1sccc1S(=O)(=O)N(CC(=O)Nc1cc(C)ccc1C)c1ccc(C)c(C)c1,-4.6%,-0.5%,12.6µM*,/
COc1ccc(S(=O)(=O)N2CCCc3ccccc32)cc1[N+](=O)[O-],-12.8%,-0.1%,11.2µM*,21.6%
O=C(Cn1ncc2c3ccccc3n(Cc3ccccc3)c2c1=O)N1CCN(c2ccccn2)CC1,-11.7%,?,?,4.1%
CCCCCCCCN1C(=O)[C@H](CC(=O)NCc2cccc(C(F)(F)F)c2)C[C@@]2(C(=O)OC)CCCCC=C12,?,-1.6%,10µM*,2.8%
CCc1ccc(NC(=O)Cn2c(=O)ccc3cc(S(=O)(=O)N4CCCC4)ccc32)cc1,-0.9%,-0.5%,-6.0%,-3.7%
N#CC1=C(N)OC2=C(CCc3ccccc32)C1c1ccccc1 (centres undefined),-27.0%,-12.3%,1.26µM*,14.0%
O=C(c1ccc(=O)[nH]c1)N1CCN(S(=O)(=O)c2cc(C(F)(F)F)ccc2Cl)CC1,10.0%,-0.7%,-30.8%,0.6%
Cc1ccc(C)c(N2CCN(CCCNC(=O)c3ccc4nc(C(C)C)oc4c3)CC2)c1,-8.4%,1.3%,?,/
Nc1nc(Nc2ccc(Cl)cc2)nc2ccccc12,2.5%,?,?,-0.5%
CC(SCc1ccccc1)C(=O)N/N=C/c1ccc2c(c1)OCO2 (centres undefined),4.3%,-1.1%,?,-3.0%
Cc1ccc2c(c1)-c1c(cnn1CC(=O)N1CCN(c3ccccc3F)CC1)CO2,5.1%,-0.1%,-5.2%,/
CCC(C)Sc1nc2ccccc2c(=O)[nH]1 (centres undefined),-19.2%,25.1µM*,?,22.6%
COc1ccc(Cn2ccc3nc(C)c(C(=O)Nc4ccc(OC(F)(F)F)cc4)cc3c2=O)cc1,-23.1%,25.1µM*,?,/
CCCC1C(C(=O)OCC)=C(C)NC(C)=C1C(=O)OCC,-1.5%,20µM*,?,30.1%
COC(=O)c1ccccc1NC1OC(=O)c2ccccc21 (centres undefined),12.2%,31.6µM*,10.4%,-5.5%
CC[C@H](CO)Nc1nc(Nc2cccc(Cl)c2)c2ncn(C(C)C)c2n1,?,?,?,-15.6%
COC(=O)c1ccc(NC(=O)CN2C(=O)c3cccc4cccc2c34)cc1,0.7%,6.2%,11.7%,/
O=C(O)c1cc(NCc2ccc(F)cc2)ccc1N1CCOCC1,-10.5%,31.6µM*,-7.4%,6.1%
N#Cc1nc(Cc2ccccc2)oc1NCc1cccnc1,-0.9%,28.2µM*,57.9%,13.2%
COc1ccc(CCNC(=O)c2c(O)nc3c(C)cccn3c2=O)cc1OC,-3.5%,-9.6%,9.4%,/
CCC(=O)N1c2ccccc2CC1C(=O)NCCCN1CCN(c2ccccc2)CC1 (centres undefined),2.5%,0.7%,-2.6%,/
Cc1cc(NC(=O)c2ccccc2)n(C(C)(C)C)n1,-12.3%,-2.5%,4.0%,-0.1%
Cc1cc2n(n1)C(c1cn(-c3ccccc3)nc1C)Nc1ccccc1-2 (centres undefined),2.0%,2.51µM*,44.2%,2.7%
CCCC[n+]1c(-c2ccc(Cl)cc2Cl)csc1Nc1ccccc1,5.8%,1.1%,?,-1.4%
O=C(CN1CCN(S(=O)(=O)N2CCCCC2)CC1)Nc1ccc(Cl)c(Cl)c1,-16.6%,1.0%,8.91µM*,10.0%
CN(Cc1ccccc1)C(=O)CSc1nc2ccsc2c(=O)n1-c1ccc(F)cc1,-8.3%,-0.9%,1.2%,/
NS(=O)(=O)c1ccc(NC(=O)COC(=O)C2(c3ccccc3F)CCCC2)cc1,5.3%,25.1µM*,?,-2.1%
